# Test results from ChEMBL document CHEMBL4513146, “CO-ADD screening of Karazin Kharkiv National University (Ukraine) compounds”.
# Entries with a potency or affinity are not part of this list.
# Test system: Escherichia coli
# Settings: Concentration 32 ug.mL-1;; ASSAY_TEST Inhibition of Bacterial Growth; detection method Absorption (OD600); MEDIA CAMHB; plate type 384well; NBS; CORNING #3640; time 18 hr
row,Compound,Inhibition [%]
1,O=c1c2nn(Cc3cccc(F)c3)c(=O)n2ccn1-c1ccccc1,-7.67
2,Cc1ccc(-c2cc3c4nnc(CCC(=O)N5CCN(c6ccccc6F)CC5)n4ccn3n2)cc1C,-5.39
3,COc1cccc(Oc2nccn3c(=O)n(CC(=O)Nc4ccc(Br)cc4F)nc23)c1,-0.07
4,CCOC(=O)c1ccccc1NC(=O)Cn1nc2ccc(Sc3ccc(C)cc3)nn2c1=O,1.21
5,CCc1ccccc1Sc1nccn2c(=O)n(CC(=O)Nc3cccc(Br)c3)nc12,2.3
6,O=c1n(Cc2cccc(C(F)(F)F)c2)nc2c(S(=O)(=O)N3CCCCC3)cccn12,-3.78
7,COc1ccc(CNC(=O)CSc2nnc3c4cc(-c5ccc(C)cc5)nn4ccn23)cc1OC,-0.16
8,O=C(CSc1nnc2c(=O)n(-c3ccc(F)cc3)ccn12)N1CCN(c2ccccc2F)CC1,-0.33
9,CC(C)c1nnc2c(SCC(=O)Nc3ccccc3C(F)(F)F)nc3ccccc3n12,-3.21
10,Cc1ccc(N(Cc2ccccc2)S(=O)(=O)c2ccc3nncn3c2)cc1F,-9.13
11,Cc1ccc(NC(=O)Cn2nc3ccc(SC(C)(C)C)nn3c2=O)cc1Cl,-0.69
12,COc1ccc(C(=O)CSc2nnc3c(=O)n(-c4ccc(F)cc4)ccn23)cc1OC,-2.12
13,Cc1cc(C)c(NC(=O)Cn2nc3c(N4CCN(c5ccccc5)CC4)nccn3c2=O)c(C)c1,-0.55
14,Cc1ccc(-n2ccn3c(SCC(=O)N4CCN(c5ccc(F)cc5)CC4)nnc3c2=O)cc1C,-2.64
15,Cc1ccccc1Oc1nccn2c(=O)n(CC(=O)Nc3ccccc3C(F)(F)F)nc12,1.35
16,O=C(CCc1nnc2c3cc(-c4ccccc4)nn3ccn12)N1CCN(C(=O)c2ccco2)CC1,0.93
17,Cc1nnc2ccc(S(=O)(=O)N(Cc3ccccc3)c3ccc(Cl)cc3)cn12,-13.98
18,COc1ccc(-c2cc3c4nn(CC(=O)Nc5cccc(C(C)=O)c5)c(=O)n4ccn3n2)cc1,-6.63
19,COc1cc(OC)c(NC(=O)Cn2nc3c(Sc4cccc(C)c4)nccn3c2=O)cc1Cl,-1.94
20,CCOc1ccc(-n2ccn3c(SCC(=O)NCc4cccc(OC)c4OC)nnc3c2=O)cc1,-1.13

row,Compound,Inhibition [%]
1,Cc1nnc2c(=S)[nH]c3ccccc3n12,10.5
2,COc1ccc(NC(=O)Cn2nc3c4cc(-c5ccc(OC)cc5)nn4ccn3c2=O)cc1,2.94
3,CCCCn1c(=O)c2sccc2n2c(=O)n(CC(=O)NC(C)CC)nc12 (centres undefined),-9.68
4,Cc1ccc(-n2ccn3c(SC(C)C(=O)Nc4ccc5c(c4)OCCO5)nnc3c2=O)cc1C (centres undefined),-2.85
5,Cc1ccc(Cl)cc1NC(=O)Cn1nc2c(N3CCOCC3)nc3ccccc3n2c1=O,-9.52
6,Cc1ccc(NC(=O)Cn2nc3ccc(SC4CCCCC4)nn3c2=O)c(Cl)c1,-5.46
7,Cc1cccc(NC(=O)Cn2nc3ccc(-c4ccc(C)c(C)c4)nn3c2=O)c1,-14.87
8,CC1CCN(C(=O)Cn2nc3n(Cc4cccs4)c(=O)c4sccc4n3c2=O)CC1,-8.96
9,Cc1ccc(Cl)cc1N1CCN(C(=O)CCc2nnc3c4cc(-c5ccccc5)nn4ccn23)CC1,-6.03
10,COc1ccc(Cn2nc3ccc(-c4ccccc4)nn3c2=O)cc1F,2.33
11,N#Cc1cccc(NC(=O)CSc2nnc3c4cc(-c5ccc(F)cc5)nn4ccn23)c1,-2.69
12,Cc1ccccc1Nc1cc(C)n2c(=O)n(CCOc3ccc(F)cc3)nc2n1,-3.45
13,Cc1cc2nn(CC(=O)Nc3ccc(F)cc3Cl)c(=O)n2c(Nc2ccccc2C)n1,-11.67
14,O=C(Cn1nc2c3c4c(sc3ncn2c1=O)CCCC4)N1CCc2ccccc2C1,2.08
15,O=C(CSc1nnc2c(=O)n(-c3ccc(F)c(F)c3)ccn12)c1c[nH]c2ccccc12,-5.88
16,COc1ccccc1-n1ccn2c(SCC#N)nnc2c1=O,0.38
17,COc1ccc(-c2cc3c4nnc(SCC(=O)Nc5ccc(C)c(F)c5)n4ccn3n2)cc1,-1.39
18,O=C(NCc1ccccc1)c1ccc2nn(CC(=O)N3CCN(c4ccccc4F)CC3)c(=O)n2c1,-3.36
19,O=c1c2nnc(SCc3ccccc3)n2ccn1-c1ccc(Br)cc1,-3.8
